Source: PubChem BioAssay AID1159580 (chemical genetic matrix, 2015)
The whole screen tested about 5,500 compounds, of which about 2,000 (36%) were called active. Roughly 18% stayed inconclusive and do not appear here. No stated cut-off is given here; in the data, active means normalized growth mostly below about 0.91 (no sharp cut-off); inconclusive means no clear call, values can overlap the other calls; inactive means mostly above about 0.92. The list shows a part of the results.

Experiment: chemical genetic growth profiling, strain panel (AID 1159580);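 further: tested at 20 µM; growth read once vehicle control cultures reached saturation at 30 °C; 1 = growth at the plate median or of vehicle wells; lower values mean less growth of the strain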
Conditions: S. cerevisiae deletion strains, growth OD
[1] = locus YAR019C, strain CDC15, hits give low values
[2] = locus YBL105C, strain PKC1, hits give low values
[3] = locus YBR135W, strain CKS1, hits give low values
[4] = locus YBR136W, strain MEC1, hits give low values
[5] = locus YBR160W, strain CDC28, hits give low values
[6] = locus YDL017W, strain CDC7, hits give low values
[7] = locus YDL028C, strain MPS1, hits give low values
[8] = locus YDL101C, strain DUN1, hits give low values
[9] = locus YDL108W, strain KIN28, hits give low values
[10] = locus YDL132W, strain cdc53, hits give low values
[11] = locus YDL214C, strain PRR2, hits give low values
[12] = locus YDR052C, strain DBF4, hits give low values
[13] = locus YDR054C, strain cdc34, hits give low values
[14] = locus YDR226W, strain ADK1, hits give low values
[15] = locus YDR477W, strain SNF1, hits give low values
[16] = locus YER123W, strain YCK3, hits give low values
[17] = locus YER133W, strain GLC7, hits give low values
[18] = locus YFL009W, strain cdc4, hits give low values
[19] = locus YFL029C, strain CAK1, hits give low values
[20] = locus YFR003C, strain YPI1, hits give low values
[21] = locus YFR019W, strain FAB1, hits give low values
[22] = locus YFR028C, strain CDC14, hits give low values
[23] = locus YGR040W, strain KSS1, hits give low values
[24] = locus YGR052W, strain FMP48, hits give low values
[25] = locus YGR092W, strain DBF2, hits give low values
[26] = locus YHR030C, strain SLT2, hits give low values
[27] = locus YHR079C, strain IRE1, hits give low values
[28] = locus YHR082C, strain KSP1, hits give low values
[29] = locus YHR205W, strain SCH9, hits give low values
[30] = locus YIL147C, strain SLN1, hits give low values
[31] = locus YJL095W, strain BCK1, hits give low values
[32] = locus YJL128C, strain PBS2, hits give low values
[33] = locus YJL157C, strain FAR1, hits give low values
[34] = locus YJR016C, strain ILV3, hits give low values
[35] = locus YJR066W, strain TOR1 (second series), hits give low values
[36] = locus YJR066W, strain TOR1, hits give low values
[37] = locus YKL048C, strain ELM1, hits give low values
[38] = locus YKL067W, strain YNK1, hits give low values
[39] = locus YKL101W, strain HSL1, hits give low values
[40] = locus YKL193C, strain SDS22, hits give low values
[41] = locus YKL203C, strain TOR2, hits give low values
[42] = locus YLR113W, strain HOG1, hits give low values
[43] = locus YLR133W, strain CKI1, hits give low values
[44] = locus YLR403W, strain SFP1, hits give low values
[45] = locus YML070W, strain DAK1, hits give low values
[46] = locus YMR001C, strain CDC5, hits give low values
[47] = locus YMR205C, strain PFK2 (second series), hits give low values
[48] = locus YMR277W, strain FCP1, hits give low values
[49] = locus YNL006W, strain LST8, hits give low values
[50] = locus YNL020C, strain ARK1, hits give low values
[51] = locus YNL161W, strain CBK1, hits give low values
[52] = locus YNL183C, strain NPR1, hits give low values
[53] = locus YNL207W, strain RIO2, hits give low values
[54] = locus YNL222W, strain SSU72, hits give low values
[55] = locus YNL307C, strain MCK1 (second series), hits give low values
[56] = locus YOL078W, strain AVO1, hits give low values
[57] = locus YOL136C, strain PFK27, hits give low values
[58] = locus YOR061W, strain CKA2, hits give low values
[59] = locus YOR119C, strain RIO1, hits give low values
[60] = locus YOR231W, strain MKK1, hits give low values
[61] = locus YOR329C, strain SCD5, hits give low values
[62] = locus YPL031C, strain PHO85, hits give low values
[63] = locus YPL153C, strain RAD53, hits give low values
[64] = locus YPL204W, strain HRR25, hits give low values
[65] = locus YPL209C, strain IPL1, hits give low values
[66] = locus YPL256C, strain CLN2, hits give low values
[67] = locus YPR025C, strain CCL1, hits give low values
[68] = locus YPR106W, strain ISR1, hits give low values
[69] = locus YPR111W, strain DBF20, hits give low values
[70] = strain NNK1, hits give low values
[71] = strain TSCII, hits give low values
[72] = locus YAL013W, strain DEP1, hits give low values
[73] = locus YBR229C, strain ROT2, hits give low values
[74] = locus YDL134C, strain PPH21, hits give low values
[75] = locus YDR150W, strain NUM1, hits give low values
[76] = locus YEL061C, strain CIN8, hits give low values
[77] = locus YGR078C, strain PAC10, hits give low values
[78] = locus YHR087W, strain rtc3, hits give low values
[79] = locus YJR043C, strain POL32, hits give low values
[80] = locus YJR075W, strain HOC1, hits give low values
[81] = locus YKL190W, strain CNB1, hits give low values
[82] = locus YLR039C, strain RIC1, hits give low values
[83] = locus YLR058C, strain SHM2 (second series), hits give low values
[84] = locus YLR085C, strain ARP6, hits give low values
[85] = locus YLR262C, strain YPT6, hits give low values
[86] = locus YML094W, strain GIM5, hits give low values
[87] = locus YMR219W, strain ESC1, hits give low values
[88] = locus YMR263W, strain SAP30, hits give low values
[89] = locus YNL153C, strain GIM3, hits give low values
[90] = locus YNL298W, strain CLA4 (second series), hits give low values
[91] = locus YNL322C, strain KRE1, hits give low values
[92] = locus YNR030W, strain Alg12, hits give low values
[93] = locus YPL055C, strain LGE1, hits give low values
[94] = locus YPL241C, strain CIN2, hits give low values
[95] = locus YPR135W, strain CTF4, hits give low values

Measured: normalized growth

O=C(NNc1ccc(Cl)cc1)c1ccc(F)cc1F
inactive: [1] 0.937 | [2] 0.942 | [3] 0.952 | [4] 0.946 | [5] 0.942 | [6] 0.95 | [7] 0.959 | [8] 0.949 | [9] 0.959 | [10] 0.967 | [11] 0.701 | [12] 0.938 | [13] 0.949 | [14] 0.967 | [15] 0.701 | [17] 0.755 | [18] 0.971 | [19] 0.944 | [20] 0.952 | [22] 0.958 | [23] 0.718 | [24] 0.63 | [27] 0.747 | [28] 0.762 | [29] 0.663 | [30] 0.953 | [32] 0.897 | [33] 0.736 | [34] 0.94 | [36] 0.759 | [38] 0.752 | [39] 0.784 | [40] 0.949 | [41] 0.855 | [44] 0.744 | [46] 0.942 | [47] 0.826 | [48] 0.956 | [49] 0.968 | [50] 0.765 | [51] 0.947 | [52] 0.777 | [53] 0.946 | [54] 0.946 | [56] 0.948 | [59] 0.796 | [60] 0.695 | [61] 0.95 | [62] 0.766 | [63] 0.696 | [64] 0.723 | [65] 0.941 | [67] 0.947 | [68] 0.965 | [69] 0.974 | [70] 0.937 | [71] 0.947
active: [16] 0.404 | [21] 0.547 | [25] 0.345 | [26] 0.372 | [31] 0.271 | [35] 0.606 | [37] 0.747 | [42] 0.373 | [43] 0.701 | [45] 0.54 | [55] 0.451 | [57] 0.616 | [58] 0.399 | [66] 0.487

O=C(NNc1c(Cl)cc(Cl)cc1Cl)NC(=O)c1ccccc1F
inactive: [72] 0.997 | [73] 0.982 | [8] 0.998 | [74] 1.02 | [75] 1.02 | [76] 0.996 | [77] 1 | [26] 0.905 | [78] 1.02 | locus YJL187C, strain SWE1, hits give low values 0.999 | [79] 1 | [80] 0.99 | [81] 1.02 | [82] 0.936 | [83] 1.02 | [84] 0.992 | [85] 0.965 | [86] 1 | [87] 1.02 | [88] 1.01 | locus YNL128W, strain TEP1, hits give low values 1.01 | [89] 0.989 | [90] 0.986 | [91] 1 | [92] 1.04 | [93] 1.01 | [94] 0.986 | [95] 0.966

O=C1CSC(c2ccc(C(F)(F)F)cc2)N1c1ccc(C(F)(F)F)cc1 (stereo not drawn)
active: [42] 0.829
inactive: [1] 0.998 | [2] 1 | [3] 0.997 | [4] 1 | [5] 1 | [6] 1 | [7] 0.999 | [8] 1 | [9] 0.996 | [10] 0.997 | [11] 0.952 | [12] 1.01 | [13] 1 | [14] 1 | [15] 0.966 | [16] 0.911 | [17] 0.968 | [18] 1 | [19] 0.986 | [20] 0.994 | [21] 0.95 | [22] 0.993 | [23] 0.962 | [24] 0.972 | [25] 0.979 | [26] 0.878 | [27] 0.897 | [28] 0.936 | [29] 0.885 | [30] 1 | [31] 0.933 | [32] 0.939 | [33] 0.976 | [34] 1 | [35] 0.951 | [36] 0.936 | [37] 0.968 | [38] 0.946 | [39] 0.923 | [40] 1 | [41] 1.02 | [43] 0.949 | [44] 0.949 | [45] 0.924 | [46] 1 | [47] 0.942 | [48] 0.999 | [49] 1 | [50] 0.957 | [51] 1.01 | [52] 0.898 | [53] 0.995 | [54] 1 | [55] 0.941 | [56] 1.01 | [57] 0.937 | [58] 0.943 | [59] 1.03 | [60] 0.914 | [61] 1 | [62] 0.97 | [63] 0.96 | [64] 0.959 | [65] 1.01 | [66] 0.871 | [67] 0.998 | [68] 0.988 | [69] 0.979 | [70] 0.98 | [71] 0.999

O=C1CSC(c2ccc(Cl)c(Cl)c2)N1c1ccc(F)cc1 (stereo not drawn)
active: [74] 0.886
inactive: [72] 0.988 | [73] 0.975 | [8] 0.964 | [75] 0.968 | [76] 0.988 | [77] 0.975 | [26] 0.95 | [78] 0.985 | [79] 0.974 | [80] 0.939 | [81] 0.985 | [82] 0.994 | [83] 1 | [84] 0.942 | [85] 0.947 | [86] 0.95 | [87] 0.994 | [88] 0.989 | [89] 0.962 | [90] 0.93 | [91] 0.988 | [92] 0.906 | locus YOL006C, strain TOP1, hits give low values 0.889 | [93] 0.971 | [94] 0.977 | [95] 0.85

Cc1ccc(N2C(=O)CSC2c2ccc(Cl)c(Cl)c2)cc1Cl (stereo not drawn)
active: [26] 0.808 | [42] 0.791 | [66] 0.826
inactive: [1] 0.982 | [2] 0.974 | [3] 0.982 | [4] 0.976 | [5] 0.978 | [6] 0.975 | [7] 0.977 | [8] 0.97 | [9] 0.98 | [10] 0.982 | [11] 0.95 | [12] 0.98 | [13] 0.971 | [14] 0.973 | [15] 0.96 | [16] 0.956 | [17] 0.981 | [18] 0.977 | [19] 0.977 | [20] 0.973 | [21] 0.97 | [22] 0.988 | [23] 0.965 | [24] 1.01 | [25] 0.935 | [27] 0.887 | [28] 1.07 | [29] 0.94 | [30] 0.981 | [31] 0.918 | [32] 0.922 | [33] 0.961 | [34] 0.988 | [35] 0.913 | [36] 0.995 | [37] 0.957 | [38] 0.959 | [39] 0.953 | [40] 0.977 | [41] 1.01 | [43] 0.947 | [44] 0.95 | [45] 0.943 | [46] 0.975 | [47] 0.977 | [48] 0.981 | [49] 0.976 | [50] 0.933 | [51] 0.977 | [52] 0.994 | [53] 0.968 | [54] 0.988 | [55] 0.942 | [56] 0.982 | [57] 0.928 | [58] 0.953 | [59] 1.03 | [60] 0.937 | [61] 0.972 | [62] 0.957 | [63] 0.984 | [64] 0.933 | [65] 0.976 | [67] 0.977 | [68] 0.971 | [69] 0.962 | [70] 0.959 | [71] 0.981
